# PABP1 MLLE inh: inhibitors of PABP1 MLLE–PAM2 peptide binding, primary screen, biochemical, fluorescence polarization, FITC-PAM2, GST-MLLE; Polyadenylate-binding protein 1 (Homo sapiens), P11940; 360,000 compounds, 0.36% hits; AID 588489, 2011; inhibition, % at 20 µM; in the data active means inhibition above about 35%, passing the limit was not always enough
# A3G deaminase: APOBEC3G DNA deaminase inhibitors, primary screen, biochemical, fluorescence, single-stranded DNA substrate, uHTS; inhibition, % at 20 µM; 330,000 compounds, 0.28% hits; recombinant A3G, ssDNA deamination FAM/TAMRA fluorescence;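 active means inhibition of at least 40% at 20 µM, with no more than 30% in the related APOBEC3A deaminase screen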
# eIF4H FP inh: human eIF4H binding inhibitors, primary screen, translation initiation inhibitor project, biochemical, uHTS, fluorescence polarization; Eukaryotic translation initiation factor 4H (Homo sapiens), Q15056; eIF4H fluorescence polarization binding assay; inhibition, % at 35 µM; 290,000 compounds, 0.94% hits; AID 2012, 2009;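 further: calls also rest on retests at 20 µM and on dose response follow-up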
# PABP FP inh: PABP poly(A) RNA binding inhibitors, primary screen, biochemical, fluorescence polarization, uHTS; Polyadenylate-binding protein 1 (Homo sapiens), P11940; 290,000 compounds, 1% hits; calls only at 35 µM;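 further: calls also rest on retests at 20 µM and on dose response follow-up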
# APOBEC3A inh: APOBEC3A ssDNA deaminase inhibitors, primary screen, selectivity assay for APOBEC3G inhibitor project, biochemical, FAM/TAMRA oligo cleavage fluorescence; DNA dC->dU-editing enzyme APOBEC-3A (Homo sapiens), P31941; recombinant A3A, FAM/TAMRA ssDNA deamination fluorescence; inhibition, % at 20 µM; 330,000 compounds, 0.41% hits; AID 493011, 2011;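 active means at least 40% inhibition at 20 µM here, with at most 30% in a related deaminase screen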
# PHOSPHO1 block: PubChem AID 1565; Phosphoethanolamine/phosphocholine phosphatase (Homo sapiens), Q8TCT1; recombinant PHOSPHO1, absorbance phosphatase assay; inhibition, % at 13.3 µM; 290,000 compounds, 1.1% hits; in the data active means inhibition above about 60%
# Target sequence (Q8TCT1 whole entry, looked up): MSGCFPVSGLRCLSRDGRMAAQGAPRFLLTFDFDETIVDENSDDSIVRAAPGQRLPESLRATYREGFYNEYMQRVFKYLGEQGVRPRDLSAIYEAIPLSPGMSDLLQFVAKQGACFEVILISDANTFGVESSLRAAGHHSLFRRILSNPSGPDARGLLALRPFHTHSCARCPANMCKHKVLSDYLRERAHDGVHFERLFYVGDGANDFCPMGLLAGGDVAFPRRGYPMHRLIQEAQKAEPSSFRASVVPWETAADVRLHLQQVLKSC
# Hits are given with their value; - = inactive; . = no result given; + = active, no number. Shown are actives, neighbours in structure and some others; about 2.6% of the full set was active somewhere. Unless noted, how the calls were made is not given here.
SMILES,PABP1 MLLE inh,A3G deaminase,eIF4H FP inh,PABP FP inh,APOBEC3A inh,PHOSPHO1 block
c1coc(-c2nnc3sc(Cc4cccs4)nn23)c1,-,-,77,+,-,-
CCO[C@H]1OC(C(=O)N2CCN(C)CC2)=C[C@@H](C2CC2)[C@@H]1CCCO,-,-,-,-,-,-
Cc1ccc(C(C)C)c(OCC(=O)N/N=C2\CC(=O)CC(C)(C)C2)c1,-,-,-,-,-,-
CCN(C(=O)C(C)N1C(=O)/C(=C/c2ccco2)SC1=S)C1CCS(=O)(=O)C1 (centres undefined),-,-,54.2,+,-,-
CCSc1nc(=S)n(-c2ccccc2)c(C)c1C(C)=O,43,-,-,-,-,-
Cc1ccc(N(C(=O)c2csnn2)C(C(=O)NC2CCCCC2)c2cccnc2)c(C)c1 (centres undefined),-,-,-,-,-,-
Cn1c(CC(=O)NN)c(Sc2ccccc2)c2ccccc21,-,-,-,-,-,-
CCOc1ccccc1N1CSC2=C(C#N)C(c3c(OC)ccc4ccccc34)CC(=O)N2C1 (centres undefined),-,-,-,-,-,92
Cc1c(-c2ccccc2)sc(N)c1C(=O)N1CCOCC1,-,-,-,-,-,74
CCCNC(=O)C1CCC(CNS(=O)(=O)c2cccc3nsnc23)CC1 (centres undefined),-,-,-,-,-,-
C/C(=N\NC(=O)c1ccc(NS(=O)(=O)c2cccs2)cc1)c1cccs1,-,-,+,+,-,-
O=C(COC(=O)CSc1ccc(F)cc1)NCc1ccco1,-,-,.,.,-,.
Cc1ccccc1NC(=O)CCNS(=O)(=O)c1ccc2c(c1)CCC(=O)N2,-,-,-,-,-,61.6
O=C(Cn1ccc(NC(=O)OCc2ccccc2)nc1=O)NCc1ccc2[nH]ccc2c1,-,-,.,.,-,.
COc1ccc(NC(=O)C2Cc3c(-c4cccc(NC(C)=O)c4)ccnc3O2)cc1 (centres undefined),-,.,.,.,.,.
COC(=O)C1=C(C(=O)OC)C(c2cc(Cl)ccc2O)c2sc(=O)[nH]c2S1 (centres undefined),-,-,-,-,-,-
O=C(COC(=O)Cc1ccc(F)cc1)NCc1ccco1,-,-,92.8,+,-,-
CCc1ccc(-n2c(SCC(=O)c3ccc4c(c3)NC(=O)CO4)nc3ccccc3c2=O)cc1,-,-,-,-,-,60
CCOC(=O)C1=C(c2ccccc2)c2ccccc2N(S(=O)(=O)C(F)(F)F)C1C(=O)OCC (centres undefined),-,-,.,.,-,.
Cc1cccc(-c2cccc(NC(=O)C3CCCN(Cc4cccnc4)C3)c2)c1 (centres undefined),-,-,-,-,-,61.0
CCOC(=O)c1sc(=S)n(-c2ccccc2Cl)c1SC,39,-,-,-,-,-
COC(=O)[C@@H](NCc1cccc(CN[C@H](C(=O)OC)C(C)C)c1)C(C)C,-,-,-,-,-,-
O=C(NC(=S)Nc1ccccc1Cl)c1cncc(Br)c1,43,-,-,-,-,-
CCOc1ccc2nc3c(cc2c1)CN(CCOC)C(=NC)S3,-,-,-,-,-,-
CSCC[C@H](NS(=O)(=O)c1ccc(C)cc1)C(=O)N1CCC(C(=O)N[C@@H](C)C(=O)O)CC1,-,-,-,-,-,-
SMILES,PABP1 MLLE inh,A3G deaminase,eIF4H FP inh,PABP FP inh,APOBEC3A inh,PHOSPHO1 block
Nc1cc2nc3ccccc3oc-2cc1=O,-,-,-,+,-,-
CCC1CCCCN1C(=O)COc1c(Br)cc(Br)c2cccnc12 (centres undefined),-,-,-,-,-,-
Cc1nc2[nH]c(=S)[nH]c(=O)c2nc1C,42,.,.,.,.,.
CCC1CCC2(CC1)NNC(=S)NN2,-,-,-,-,-,97
CCn1c(C)cc(=S)c2ccccc21,39.9,-,-,-,-,-
Cc1ccc(S(=O)(=O)/N=C2/NC(=O)/C(=C/c3ccccc3)S2)cc1,-,-,-,-,-,-
CC1(C)CC(NC(=O)c2ccccc2NS(=O)(=O)c2ccc(Br)cc2)CC(C)(C)N1,-,.,.,.,.,.
C=CCNC(=O)c1ccc(CN2CCC(Cc3ccccc3)CC2)cc1,-,-,94.8,+,-,-
COc1ccc(NC(=S)NC(NC(=O)c2ccccc2Cl)C(Cl)(Cl)Cl)c([N+](=O)[O-])c1 (centres undefined),39,-,-,-,-,-
Cc1noc(C)c1C(=O)Nc1cc(S(=O)(=O)N2CCCCC2)ccc1N(C)C,-,-,.,.,-,.
COc1ccccc1-c1nnc(SCCN2CCOCC2)n1-c1ccc(C)cc1,-,-,-,-,-,69
COCCN(C(=O)Cc1coc2cc(C)c(C)cc12)c1c(N)n(Cc2ccccc2)c(=O)[nH]c1=O,-,-,.,.,-,.
COc1ccc2c3c(ccc2c1)C(=O)/C(=C/O)CC3,43.4,.,.,.,.,.
CC(=O)c1ccccc1NC(=O)COC(=O)CSCC(=O)Nc1cc(C)on1,-,-,.,.,-,.
COC(=O)c1c(NS(C)(=O)=O)sc2c1CCCC2,-,-,-,-,-,-
CC(C)c1cc(=O)n2[nH]c(SCc3ccccc3)nc2n1,-,-,-,-,-,63
Cc1ccccc1-n1c(-c2ccc3ccccc3n2)n[nH]c1=S,-,-,-,-,-,71
Cc1cc(C)c(C(=O)COC(=O)c2cccnc2Cl)c(C)c1,-,-,-,-,-,-
O=C(O)CCC(C(=O)O)n1c(O)c(C2=c3ccccc3=NC2=O)sc1=S (centres undefined),40,-,-,-,-,-
COc1ccc(OCC(=O)Nc2ccc3c(c2)nc(CCN2CCCC2)n3C)cc1,-,-,-,-,-,-
Cc1cc(C(=O)NCCCN2CCN(C3CCCCC3)CC2)n(-c2ccccc2)n1,-,-,-,-,43,-
CC(C)CCn1c(SCc2ccc(Cl)cc2)nc2c1c(=O)[nH]c(=O)n2C,-,-,-,-,-,61
CC(C)(C)CC(=O)NCc1ccc(F)cc1,-,-,-,-,-,-
CCCSc1nc(C)cc(C)c1S(=O)(=O)c1ccccc1C,-,-,-,-,-,-
CCOC(=O)N1CCN(C(=O)CSc2ccc(-c3ccc(OC)cc3)nn2)CC1,-,-,-,-,-,68.5
COc1cc(C(=O)Nc2cc(C)ccc2C)ccc1OCc1c(C)noc1C,-,-,.,.,-,.

# From PubChem BioAssay
